Source: the supplement of paper PMC10338343
± gives the standard deviation.

Test system: MILI (PIWIL2) piRISC loaded with L1MC piRNA (26 nt)
Assay: pre-steady-state target cleavage rate (min^-1); guide: L1MC piRNA 5'p-UAACUAAAUACUAUGCAAGCUGUAGG; MIWI and MILI are mouse PIWI proteins and EfPiwi is from a freshwater sponge; tags in brackets are library labels; higher = faster piRNA-guided slicing of the target
Conditions: auxiliary factor: 500 nM mouse GTSF1
Procedure, shortened: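 With or without 500 nM GTSF1 partner protein, 1 nM active affinity-purified piRISC carrying one synthetic guide was mixed with 0.1 nM transcribed, DNA-blocked target RNA library in HEPES–potassium acetate buffer at 33 °C for 0–8 or 0–960 min. Uncleaved targets were sequenced and normalised to depth and to weakly complementary targets, three trials were pooled, and k3 was capped at 0.0001 min^-1. The pre-steady-state cleavage rate came from a burst-and-steady-state fit.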

Sequence | pre-steady-state target cleavage rate
UCCUGGUACAGCUUGCAUAGUAUUAUCUUA | 0.0311 ± 0.014
UCCUGGAUGUGCUUGCAUAGAAUAUAGUUA | 0.00814 ± 0.0043
UCCUCCUACAGCUUGCAUCAGUAUUUAGUUA | 0.0234 ± 0.0093
UCCUGGAACAGCUUGCAUAGUAAAAAGUAA | 0.076 ± 0.022
UCCUGGAUGAGCUUGCAUAGUAUUUUGUAA | 0.0267 ± 0.011
UCCUGGAUGUCCUUGCAUAGUUUAUAGUUA | 0.0111 ± 0.006
UCCUGGAUCAGCUUGCAAUGUAUUUAGAAA | 0.0496 ± 0.013
UCCUGCUACAGCUUGCAAAGUAUUUACUUA | 0.0653 ± 0.0078
UCCUGGAUCAGCUUGCAUACUAUUUUCAAA | 0.00818 ± 0.004
UCCUGGAUGUGCUUCCAUUGUAUUUAGUUA | 0.0206 ± 0.0071
UCCUGGAUGUCCUUGCAUUGUAUUUAGUAA | 0.0421 ± 0.015
UCCUGGAUGUGCUACCAUAGUAUUUAGAAA | 0.00379 ± 0.0038
UCCUGGAUCAGCUUGGUUAGUAUUUACAAA | 0.00756 ± 0.0052
UCCUGGAUCAGCUUGCAUUGUAUUUUCAAA | 0.00931 ± 0.0046
UCCUGGAUGUCGAUGCAUAGUAUUUAUGUUA | 0.106 ± 0.022
UCCUGGAACAGCUUGCAUAGUAUUAUCAAA | 0.0521 ± 0.017
UCCUGGAUGUCCAUGCAUUGUAUUUAGUUA | 0.0108 ± 0.0042
UCCUGGAACUCCUUGCAUAGUAUUUAGAAA | 0.162 ± 0.029

Sequence | pre-steady-state target cleavage rate
UCCUGGAUGUCCUUGCAUAGUAAAAAGUUA | 0.0137 ± 0.0059
UCCUGGAUGAGCUACGAUAGUAUUUAGUUA | 0.00662 ± 0.0035
UCCUGGAUGAGCAUGCAUAGAAUUUAGUUA | 0.0184 ± 0.008
UCCUCCUAGUCCUUGCAUAGUAUUUUCAAA | 0.0344 ± 0.013
UCCUGGUAGAGCUUCCAUAGUAUUUAGUUA | 0.0967 ± 0.033
UCCUGGAUGAGCUUGCAUGUAUUUAGUUA | 0.0097 ± 0.004
UCCUGGAUGUCGAACCAUAGUUAAUAGUUA | < 0.0001
UCCUGGAUGUCGAUGCAUAGUAUUUAGCUUA | 0.0496 ± 0.014
UCCUGGAUGUCGAAGCAUAGUAUUGUAGUUA | 0.00801 ± 0.0041
UCCUGCUACAGCUUGCAUAGUAUUUAGUA | 0.335 ± 0.07
UCCUCCUACACCUUGCAUAGUAUUUUCAAA | 0.0721 ± 0.021
UCCUGCUACAGCUUGGAUAGUAUUUACUUA | 0.00864 ± 0.0043
UCCUGGUACAGCAUGCAUAGUAUUUUCAAA | 0.0847 ± 0.026
UCCUCCUACAGCUUGCAUUCUAUUUAGAAA | 0.0122 ± 0.0056
UCCUGCUACAGCUUGCAUCAGUAUUUAGUUA | 0.015 ± 0.0065
UCCUGGUACACGUUGCAUAGUAUUUUCAAA | 0.02 ± 0.011
UCCUGGAUGUGGUUGCAUAGUAUUUAGAAA | 0.0521 ± 0.022

Same assay, conditions: auxiliary factor: none (no GTSF1)

Sequence | pre-steady-state target cleavage rate
UCCUGGAACAGCUUGCAAUCAUAAAUCAAA [g14:g23:cont:t1A] | < 0.0001
UCCUGGAUGUCGAACGUAUGAAUUUUGUUA | < 0.0001
UCCUGGAUGUCGAACGAUAGUAUUUAGAUA | < 0.0001
UCCUGGAUGUGCUUCCAUAGUAUUUAGAUA | < 0.0001
UCCUGGAUGUCGAAGCUUAGUAUUUUGUUA | < 0.0001
